# From paper PMC5515408, “Sequence-specific DNA binding by MYC/MAX to low-affinity non-E-box motifs”
# The full ranking holds about 4,500 sequences; the median of “log2 normalized fluorescence” is about -0.34, and the highest 2% start at about 3.3. The list comes from a sample in which the highest values are over-represented; it also holds similar and randomly drawn sequences.
# Biological target: MAX:MAX (p21) (human, UniProt P61244-2 1-151)
# Test: protein-binding microarray (anti-MAX antibody); PBM: 15 mM Tris-HCl pH 7.5, 100 mM KCl, 0.075% NP40, 7.5 mM beta-mercaptoethanol, 375 ng/ul BSA, 8 ng/ul poly(dA-dT):(dA-dT), 550 ng complex, 60 min, room tempe; high values mean tight binding
# Details: protein: recombinant; tags: 6xHis; chain copies: 2; label: 3' end of printed strand (linker) attached to glass slide; dsDNA, one strand shown
# How it was run: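 A custom Agilent glass array held ~5000 unique 12-nt sequences in triplicate spots, made double-stranded by primer extension. His-tagged human MYC:MAX or MAX:MAX dimers (550 ng, produced in E. coli) were applied for 60 min at room temperature in Tris-KCl buffer, pH 7.5, with NP40, BSA and poly(dA-dT) competitor. Anti-MAX and secondary antibodies detected bound protein, with scanning at 543 nm, and binding is given as log2 normalized fluorescence.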
# Chain of MAX:MAX (p21) (P61244 other isoform, or with tags, fused parts or gaps): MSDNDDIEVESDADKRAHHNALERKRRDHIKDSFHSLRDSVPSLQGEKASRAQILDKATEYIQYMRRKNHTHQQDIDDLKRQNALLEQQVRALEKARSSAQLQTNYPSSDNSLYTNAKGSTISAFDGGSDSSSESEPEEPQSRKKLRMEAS
row,Sequence,binding signal
1,CCGGCTGAGGCGTCGTATTAATAGCTAAGATTACTATATCGACG,-0.641 log2 normalized fluorescence
2,CCGGCAGACACGCGATATTAATAGCTAAGATTACTATATCGACG,2.93 log2 normalized fluorescence
3,CCGGCTGACGCAGGGTATTAATAGCTAAGATTACTATATCGACG,-0.104 log2 normalized fluorescence
4,CCGGCTGACGGGCGGTATTAATAGCTAAGATTACTATATCGACG,-0.202 log2 normalized fluorescence
5,CCGGCTTCCACGTGGTATTAATAGCTAAGATTACTATATCGACG,3.13 log2 normalized fluorescence
6,CCGGCAACCACGTGGTATTAATAGCTAAGATTACTATATCGACG,3.15 log2 normalized fluorescence
7,CCGGCTGACACGTGCGTTTAATAGCTAAGATTACTATATCGACG,3.25 log2 normalized fluorescence
8,CCGGCTGATACGCCGTATTAATAGCTAAGATTACTATATCGACG,-0.497 log2 normalized fluorescence
9,CCGGCTAACACGAGGTATTAATAGCTAAGATTACTATATCGACG,3.28 log2 normalized fluorescence
10,CCGGCTTACACGTGCTATTAATAGCTAAGATTACTATATCGACG,3.57 log2 normalized fluorescence
11,CCGGCTGACACGTGACCTTAATAGCTAAGATTACTATATCGACG,3.18 log2 normalized fluorescence
12,CCGGCGGACACGTGTGATTAATAGCTAAGATTACTATATCGACG,3.15 log2 normalized fluorescence
13,CCGGCTGAACCCAGGTATTAATAGCTAAGATTACTATATCGACG,-0.34 log2 normalized fluorescence
14,CCGGCTAGCACGTGTTTTTAATAGCTAAGATTACTATATCGACG,3.52 log2 normalized fluorescence
15,CCGGCTAACACGTAGTATTAATAGCTAAGATTACTATATCGACG,1.92 log2 normalized fluorescence
16,CCGGCCGCCACGTGGTCTTAATAGCTAAGATTACTATATCGACG,3.44 log2 normalized fluorescence
17,CCGGCTGACACGTGTAATTAATAGCTAAGATTACTATATCGACG,3.24 log2 normalized fluorescence
18,CCGGCAGACACTTTGTATTAATAGCTAAGATTACTATATCGACG,0.324 log2 normalized fluorescence
19,CCGGCTGAATGTGGGTATTAATAGCTAAGATTACTATATCGACG,0.753 log2 normalized fluorescence
20,CCGGCTGACACGCGGTATTAATAGCTAAGATTACTATATCGACG,3.1 log2 normalized fluorescence
21,CCGGCTGACACGTGTACTTAATAGCTAAGATTACTATATCGACG,3.15 log2 normalized fluorescence
22,CCGGCTGACACGTGTCGTTAATAGCTAAGATTACTATATCGACG,3.18 log2 normalized fluorescence

row,Sequence,binding signal
1,CCGGCTGACTCGCTGTATTAATAGCTAAGATTACTATATCGACG,0.114 log2 normalized fluorescence
2,CCGGCTGACATACAGTATTAATAGCTAAGATTACTATATCGACG,0.345 log2 normalized fluorescence
3,CCGGCGATCACGTGGTATTAATAGCTAAGATTACTATATCGACG,3.19 log2 normalized fluorescence
4,CCGGCTGACCATCTGTATTAATAGCTAAGATTACTATATCGACG,1.1 log2 normalized fluorescence
5,CCGGCGCACACGTGCTATTAATAGCTAAGATTACTATATCGACG,3.04 log2 normalized fluorescence
6,CCGGCTCGCACGTGGTATTAATAGCTAAGATTACTATATCGACG,3.41 log2 normalized fluorescence
7,CCGGCTGACACGTTGGATTAATAGCTAAGATTACTATATCGACG,3.03 log2 normalized fluorescence
8,CCGGCTGACAAATCGTATTAATAGCTAAGATTACTATATCGACG,-0.658 log2 normalized fluorescence
9,CCGGCTCGCACGTGGAATTAATAGCTAAGATTACTATATCGACG,3.31 log2 normalized fluorescence
10,CCGGCCGACACGTGATATTAATAGCTAAGATTACTATATCGACG,3.43 log2 normalized fluorescence
11,CCGGCTGATAAGTGGTATTAATAGCTAAGATTACTATATCGACG,-0.651 log2 normalized fluorescence
12,CCGGCTGATGCCGCGTATTAATAGCTAAGATTACTATATCGACG,0.00246 log2 normalized fluorescence
13,CCGGCTGACACGTGGCTTTAATAGCTAAGATTACTATATCGACG,3.04 log2 normalized fluorescence
14,CCGGCAAGCACGTGGTATTAATAGCTAAGATTACTATATCGACG,3.27 log2 normalized fluorescence
15,CCGGCTGAGGGTGCGTATTAATAGCTAAGATTACTATATCGACG,0.326 log2 normalized fluorescence
16,CCGGCTGAGGCGGCGTATTAATAGCTAAGATTACTATATCGACG,-0.641 log2 normalized fluorescence
17,CCGGCTGACACATGGTTTTAATAGCTAAGATTACTATATCGACG,3.37 log2 normalized fluorescence
18,CCGGCTGACCTGATGTATTAATAGCTAAGATTACTATATCGACG,0.381 log2 normalized fluorescence
19,CCGGCTGACATTTGGTGTTAATAGCTAAGATTACTATATCGACG,-0.316 log2 normalized fluorescence
20,CCGGCTGAACGTACGTATTAATAGCTAAGATTACTATATCGACG,-0.307 log2 normalized fluorescence
21,CCGGCTGACACGTTTAATTAATAGCTAAGATTACTATATCGACG,2.59 log2 normalized fluorescence
22,CCGGCATACACTTGGTATTAATAGCTAAGATTACTATATCGACG,1.54 log2 normalized fluorescence

row,Sequence,binding signal
1,CCGGCTCCGACGTGGTATTAATAGCTAAGATTACTATATCGACG,2.2 log2 normalized fluorescence
2,CCGGCAGACATGTGGTGTTAATAGCTAAGATTACTATATCGACG,3.1 log2 normalized fluorescence
3,CCGGCTTACACGTGGTATTAATAGCTAAGATTACTATATCGACG,3.3 log2 normalized fluorescence
4,CCGGCTTACACGTGGTCTTAATAGCTAAGATTACTATATCGACG,3.19 log2 normalized fluorescence
5,CCGGCGGACGCGTGGTATTAATAGCTAAGATTACTATATCGACG,3.14 log2 normalized fluorescence
6,CCGGCTGACTCACTGTATTAATAGCTAAGATTACTATATCGACG,-0.209 log2 normalized fluorescence
7,CCGGCTGAGTCCTCGTATTAATAGCTAAGATTACTATATCGACG,-0.692 log2 normalized fluorescence
8,CCGGCTATCACGTGGTATTAATAGCTAAGATTACTATATCGACG,3.15 log2 normalized fluorescence
9,CCGGCTGAGACGCCGTATTAATAGCTAAGATTACTATATCGACG,-0.749 log2 normalized fluorescence
10,CCGGCTGAATCCCAGTATTAATAGCTAAGATTACTATATCGACG,-0.681 log2 normalized fluorescence
11,CCGGCTGACATCCCGTATTAATAGCTAAGATTACTATATCGACG,0.192 log2 normalized fluorescence
12,CCGGCTCAGACGTGGTATTAATAGCTAAGATTACTATATCGACG,1.39 log2 normalized fluorescence
13,CCGGCTAACACGCGGTCTTAATAGCTAAGATTACTATATCGACG,3.15 log2 normalized fluorescence
14,CCGGCTGAGGCGCAGTATTAATAGCTAAGATTACTATATCGACG,-0.509 log2 normalized fluorescence
15,CCGGCTGAGCATTTGTATTAATAGCTAAGATTACTATATCGACG,-0.22 log2 normalized fluorescence
16,CCGGCTGAAGGCACGTATTAATAGCTAAGATTACTATATCGACG,0.169 log2 normalized fluorescence
17,CCGGCTGCCATGTGGTTTTAATAGCTAAGATTACTATATCGACG,3.15 log2 normalized fluorescence
18,CCGGCAGAAACGTGTTATTAATAGCTAAGATTACTATATCGACG,2.96 log2 normalized fluorescence
19,CCGGCTGAGACGTGGTCTTAATAGCTAAGATTACTATATCGACG,1.44 log2 normalized fluorescence
20,CCGGCTGAGCAGGAGTATTAATAGCTAAGATTACTATATCGACG,-0.201 log2 normalized fluorescence
21,CCGGCTGAATGACCGTATTAATAGCTAAGATTACTATATCGACG,0.107 log2 normalized fluorescence
22,CCGGCTGCGACGTGGTATTAATAGCTAAGATTACTATATCGACG,2.27 log2 normalized fluorescence

row,Sequence,binding signal
1,CCGGCTTAATCGTGGTATTAATAGCTAAGATTACTATATCGACG,1.43 log2 normalized fluorescence
2,CCGGCTGAGCACAAGTATTAATAGCTAAGATTACTATATCGACG,0.993 log2 normalized fluorescence
3,CCGGCTGACACGTGATATTAATAGCTAAGATTACTATATCGACG,3.05 log2 normalized fluorescence
4,CCGGCAAACACGTAGTATTAATAGCTAAGATTACTATATCGACG,2.6 log2 normalized fluorescence
5,CCGGCTGAGGCCATGTATTAATAGCTAAGATTACTATATCGACG,0.0723 log2 normalized fluorescence
6,CCGGCTGACACGTGAAGTTAATAGCTAAGATTACTATATCGACG,3.15 log2 normalized fluorescence
7,CCGGCTGACACGTGCTATTAATAGCTAAGATTACTATATCGACG,3.17 log2 normalized fluorescence
8,CCGGCTGACACGTAGCTTTAATAGCTAAGATTACTATATCGACG,1.51 log2 normalized fluorescence
9,CCGGCTGACACGTAGAGTTAATAGCTAAGATTACTATATCGACG,0.996 log2 normalized fluorescence
10,CCGGCTAACACGTGGTTTTAATAGCTAAGATTACTATATCGACG,3.27 log2 normalized fluorescence
11,CCGGCTGACACGTGTTTTTAATAGCTAAGATTACTATATCGACG,3.34 log2 normalized fluorescence
12,CCGGCTGACACGGCTTATTAATAGCTAAGATTACTATATCGACG,0.66 log2 normalized fluorescence
13,CCGGCTGACACGTGGGGTTAATAGCTAAGATTACTATATCGACG,3.36 log2 normalized fluorescence
14,CCGGCTGACACAGGGTATTAATAGCTAAGATTACTATATCGACG,0.747 log2 normalized fluorescence
15,CCGGCTGAGGAACCGTATTAATAGCTAAGATTACTATATCGACG,-0.709 log2 normalized fluorescence
16,CCGGCTGACTAATGGTATTAATAGCTAAGATTACTATATCGACG,-0.355 log2 normalized fluorescence
17,CCGGCTTACACGTGGGATTAATAGCTAAGATTACTATATCGACG,3.12 log2 normalized fluorescence
18,CCGGCTTACACATGCTATTAATAGCTAAGATTACTATATCGACG,3.23 log2 normalized fluorescence
19,CCGGCTGACCCATGGTTTTAATAGCTAAGATTACTATATCGACG,2 log2 normalized fluorescence
20,CCGGCTGAGTCGAGGTATTAATAGCTAAGATTACTATATCGACG,-0.576 log2 normalized fluorescence
21,CCGGCTGACGTGTGGTTTTAATAGCTAAGATTACTATATCGACG,1.65 log2 normalized fluorescence
22,CCGGCTGAGAGCCTGTATTAATAGCTAAGATTACTATATCGACG,-0.287 log2 normalized fluorescence

row,Sequence,binding signal
1,CCGGCTGACACGTGCAATTAATAGCTAAGATTACTATATCGACG,3.47 log2 normalized fluorescence
2,CCGGCTGCCACGTGCTTTTAATAGCTAAGATTACTATATCGACG,3.14 log2 normalized fluorescence
3,CCGGCACGCACGTGGTATTAATAGCTAAGATTACTATATCGACG,3.29 log2 normalized fluorescence
4,CCGGCTGTCACGTGATATTAATAGCTAAGATTACTATATCGACG,3.2 log2 normalized fluorescence
5,CCGGCTGATGTTTTGTATTAATAGCTAAGATTACTATATCGACG,-0.281 log2 normalized fluorescence
6,CCGGCTGACCGTGTGTATTAATAGCTAAGATTACTATATCGACG,1.49 log2 normalized fluorescence
7,CCGGCCCGCCAAAGCATTTAATAGCTAAGATTACTATATCGACG,0.154 log2 normalized fluorescence
8,CCGGCTACTATGCCATGTTAATAGCTAAGATTACTATATCGACG,0.457 log2 normalized fluorescence
9,CCGGCTGATCACGTGTATTAATAGCTAAGATTACTATATCGACG,3.48 log2 normalized fluorescence
10,CCGGCTGACTGGATGTATTAATAGCTAAGATTACTATATCGACG,-0.202 log2 normalized fluorescence
11,CCGGCTGAACGCTGGTATTAATAGCTAAGATTACTATATCGACG,0.233 log2 normalized fluorescence
12,CCGGCTGAGTCACTGTATTAATAGCTAAGATTACTATATCGACG,-0.498 log2 normalized fluorescence
13,CCGGCAGACACGTGTTATTAATAGCTAAGATTACTATATCGACG,3.42 log2 normalized fluorescence
14,CCGGCTAACGCGTGGTATTAATAGCTAAGATTACTATATCGACG,3.26 log2 normalized fluorescence
15,CCGGCTGCCACGACGTATTAATAGCTAAGATTACTATATCGACG,1.79 log2 normalized fluorescence
16,CCGGCTGAAGAGAGGTATTAATAGCTAAGATTACTATATCGACG,-0.631 log2 normalized fluorescence
17,CCGGCAAACACGTTGTATTAATAGCTAAGATTACTATATCGACG,3.31 log2 normalized fluorescence
18,CCGGCGGACACGAGGTATTAATAGCTAAGATTACTATATCGACG,3.32 log2 normalized fluorescence
